In the library only some 9.2% were active in any assay of this set; here they are far more common.
ELG1 DNA repair – inhibitors of ELG1-dependent DNA repair in HEK293T cells | AID 504467 | Potency, µM (top dose mostly 46.1 µM), without a hit: at the highest dose activity change, negative = inhibition, usual class: inhibitors | HEK293T ELG1-luciferase reporter, luminescence, 16 h; DNA damage induced by 5-fluorouridine | 330,000 compounds, 2.3% hits; also: % is scaled to controls: 0 for no effect and ±100 for the full control effect; nearly all actives have a fitted effect of over 55% in size
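Quantitative HTS, concentration-response format. 2,000 cells/well co-treated with 5-fluorouridine and compound, 16 hr in 5% CO2 at 37 °C; ONE-Glo luminescence read after 30 min.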
Rab9 prom act – activates the Rab9 promoter | Potency, µM (doses to about 9.22 µM), without a hit: at the highest dose activation, negative = inhibition, usual class: activators | AID 485297 | 320,000 compounds, 2.8% hits | Huh7 Rab9 promoter-luciferase reporter, luminescence, 24 h; also: % of control where 0% means no effect; nearly all actives have a fitted effect of over 60% in size
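Cell-based reporter: Huh7 stable for Rab9 promoter-driven luciferase, plated in reduced-serum medium with 10% FBS at 1500 cells/well, compound-treated 24 h at 37 °C, luminescence read after 10 min reagent.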
FLuc counter – counter-screen for miR-21 project: firefly luciferase inhibitors or activators; purified FLuc, Km substrates, luminescence inhibition; Potency, µM (doses to about 57.5 µM), without a hit: top-dose activity change, negative = inhibition, most hits filed as inhibitors; 360,000 compounds, 6.9% hits;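 also: plate controls were vehicle for no effect and reference inhibitor for full effect; nearly all actives have a fitted effect of over 55% in size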
Target sequence (P08659 whole entry, looked up): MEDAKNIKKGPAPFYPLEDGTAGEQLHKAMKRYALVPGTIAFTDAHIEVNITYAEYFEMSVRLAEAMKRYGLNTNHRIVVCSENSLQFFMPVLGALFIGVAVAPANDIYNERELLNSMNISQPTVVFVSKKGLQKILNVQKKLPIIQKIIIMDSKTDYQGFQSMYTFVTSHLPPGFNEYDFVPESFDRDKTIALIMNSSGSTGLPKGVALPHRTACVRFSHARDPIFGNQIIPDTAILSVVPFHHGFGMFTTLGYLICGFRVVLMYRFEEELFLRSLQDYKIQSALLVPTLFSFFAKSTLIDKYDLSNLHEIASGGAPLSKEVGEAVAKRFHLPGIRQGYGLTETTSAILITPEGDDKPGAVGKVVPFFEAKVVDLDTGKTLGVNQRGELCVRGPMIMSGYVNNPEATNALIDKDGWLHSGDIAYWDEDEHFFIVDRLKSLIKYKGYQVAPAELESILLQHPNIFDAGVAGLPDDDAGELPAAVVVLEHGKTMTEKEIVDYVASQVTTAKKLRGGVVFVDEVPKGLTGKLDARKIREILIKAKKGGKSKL
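Purified P. pyralis luciferase, 10 nM final, with Km-level 10 uM D-luciferin and 10 uM ATP in 50 mM Tris acetate pH 7.5, 10 mM Mg acetate, 0.01% Tween-20, 0.05% BSA; 6-point qHTS titration about 60 µM downward; luminescence read.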
ELG1 genotox – induces genotoxicity in HEK293T cells with luciferase-tagged ELG1 | 330,000 compounds, 1.3% hits | HEK293T ELG1-luciferase reporter, luminescence, 16 h | AID 504466 | Potency, µM (titrated, usually from 46 µM), inactives show at the highest dose activity change, positive = activation, most hits filed as activators; also: % of control where 0% means no effect; nearly all actives have a fitted effect of over 60% in size
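Cells (2,000/well) expressing the ELG1-luciferase fusion are dosed by pin tool and kept 16 hr at 37 °C, 5% CO2. Signal comes from ONE-Glo luciferase reagent after 30 min at room temperature.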
NPC1 promoter act – activators of NPC1 promoter. Huh7 NPC1 promoter luciferase reporter, 24 h. Potency, µM (top dose mostly 9.22 µM), for inactives: top-dose activation, hits mostly activators. 320,000 compounds, 2.4% hits. AID 485313; also: % of control where 0% means no effect; nearly all actives have a fitted effect of over 60% in size
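Readout is luciferase luminescence, reflecting NPC1 promoter activation in stably transfected Huh7 cells after 24 h compound exposure at 37 °C in reduced-serum medium with 10% FBS.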
SMN2 splice up – enhancers of SMN2 splice variant expression. HEK293 SMN2-luciferase splicing reporter, luminescence, 30-36 h. Potency, µM (highest dose often 46.1 µM), for the others: top-dose activity change, positive = activation, usual class: activators. 210,000 compounds, 2.8% hits. AID 1458; also: % of control where 0% means no effect; nearly all actives have a fitted effect of over 55% in size
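qHTS luciferase splicing reporter: luminescence rises when SMN2 exon 7 is included in transfected HEK293 cells. Compound exposure lasted 30-36 h at 37C, with 4.5 mM final sodium butyrate as control, followed by a ONE-Glo read.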
* marks the source's active call; other numbers are inactive results; u = inconclusive; x = no result given; [ ] = remark or other dose. Calls follow the shape of the dose curve; as a rule, active = well fitted curve in the direction sought with a large enough effect; inconclusive = small, poorly fitted or top-dose-only effect, or another doubt; inactive = no such curve, though single readings can be large; an effect the other way counts as inactive or inconclusive. Potency is read from the fitted curve at half-maximal effect.

SMILES	ELG1 DNA repair	Rab9 prom act	FLuc counter	ELG1 genotox	NPC1 promoter act	SMN2 splice up
O=C(CSc1nnc(SCc2ccc(Cl)cc2)s1)N1CCOCC1	-17.6%	0.1%	15.1µM*	-0.3%	-15.3%	-6.1%
COc1ccc(NC(=O)CO/N=C(\C)c2cccs2)cc1	12.9%	-1.8%	-19.4%	0.9%	-0.9%	-3.6%
COc1ccc(-c2nc(CN3CCN(c4ncnc5ccccc45)CC3)c(C)o2)c(OC)c1	7.3µM*	-34.3%	-0.4%	-17.5%	-20.3%	x
COc1ccc2c(c1)OC/C(=C\c1ccc(OC)c(O)c1)C2=O	x	x	x	x	x	-25.9%
Cc1[nH][nH]c(=O)c1/C=N/N1CCOCC1	3.0%	-4.4%	-0.8%	13.1%	-1.7%	-0.5%
COC(=O)c1c(NC(=S)NN2CCOCC2)sc2c1CCCC2	-17.4%	-2.6%	15.1µM*	-3.6%	-1.6%	x
O=C(CN1C(=O)S/C(=C\C=C\c2ccccc2)C1=O)N1CCOCC1	u	25.7%	4.78µM*	12.8%	18.5%	x
COc1ccccc1OCC(=O)NNC(=O)C1CCN(c2ncnc3sc(C)c(C)c23)CC1	u	-1.2%	3.5%	-7.7%	-4.0%	x
O=C(CNC(=O)c1ccc(S(=O)(=O)N2CCCC2)cc1)N/N=C/c1ccc(Cl)cc1Cl	u	0.5%	-1.3%	-2.8%	-5.8%	-20.5%
Cc1ccc(NCCC(=O)c2cccs2)cc1C	u	u	3.38µM*	u	9.3%	u
COC(=O)Cc1c(C)c2ccc3c(c2oc1=O)CN(Cc1ccccc1Cl)CO3	x	x	-0.6%	x	x	20.2%
Cc1cc(C(=O)COC(=O)c2n[nH]c(=O)c3ccccc23)c(C)n1C(C)C	u	u	1.69µM*	u	26.7%	x
CCc1nn2cc(-c3ccccc3)nc2s1	u	0.126µM*	0.477µM*	x	0.112µM*	1.41µM*
COc1ccc(/C=N/Nc2nc(Nc3ccccc3)nc(N3CCCC3)n2)cc1[N+](=O)[O-]	u	-19.4%	-12.8%	u	-9.3%	0.2%
COc1ccc(OC)c(Nc2nn3c(=O)c4ccccc4nc3s2)c1	x	x	-3.5%	x	x	x
COc1ccccc1S(=O)(=O)Cc1ccc(C(=O)N2CCN(c3ccccc3)CC2)o1	20.6µM*	-1.6%	-4.4%	-6.9%	0.9%	-30.5%
COc1ccc(N(C)S(=O)(=O)c2cccc(C(=O)Nc3ccc(-n4cnnn4)cc3)c2)cc1	18.4µM*	0.7%	1.0%	-12.6%	-23.9%	-41.7%
CCC(=O)Nc1ccccc1-c1nc2ccccc2n(C(C)C(=O)Nc2cccc(Cl)c2C)c1=O (centres undefined)	x	x	4.8%	x	x	x
COCc1cc(C)nc(N/N=C/c2ccc(-c3ccc(Cl)cc3[N+](=O)[O-])o2)c1C#N	-7.9%	3.98µM*	-10.3%	-1.0%	0.3%	-2.5%
O=C(N/N=C/c1cccc([N+](=O)[O-])c1)C1CC(=O)N(c2ccc(F)cc2)C1 (centres undefined)	5.3%	0.1%	-0.5%	3.8%	-2.5%	-5.8%
CCOc1ccc(NC2=NC(C(=O)NCc3ccccc3)CC(=O)N2)cc1 (centres undefined)	1.3%	-0.6%	-2.9%	-2.2%	-3.6%	3.2%
COc1ccc(C(=O)N=c2sc3ccccc3n2C)cc1OC	u	2.24µM*	10.7µM*	u	2.51µM*	17.8µM*
O=c1/c(=C\c2ccc3c(c2)OCO3)sc2n1CCCN=2	u	3.55µM*	4.26µM*	3.26µM*	0.891µM*	u
COCCn1c(=O)c(-c2ccc(OC)cc2)nc2cnc(Oc3ccccc3)nc21	x	x	x	x	x	-14.1%
Cc1ccc(-c2cc(C(F)(F)F)n3ncc(C(=O)N4CCCc5ccccc54)c3n2)cc1	16.3%	-3.0%	-0.4%	8.3%	-5.5%	-15.8%
SMILES	ELG1 DNA repair	Rab9 prom act	FLuc counter	ELG1 genotox	NPC1 promoter act	SMN2 splice up
CCOc1ccc(OCCC(=O)Nc2cccc(S(=O)(=O)N3CCCC3)c2)cc1	-21.2%	-8.2%	u	-7.3%	-1.1%	x
Cc1c(NC(=O)Nc2cccc(C#N)c2)c(=O)n(-c2ccccc2)n1C	14.4%	1.3%	1.4%	-0.5%	-0.6%	x
O=C(CCN1C(=O)/C(=C/C=C/c2ccccc2)SC1=S)Nc1nc2ccccc2s1	6.0%	-2.0%	u	17.6%	-1.3%	2.2%
CC(C)(C)Cc1nnc(NC(=O)c2ccco2)s1	u	u	u	17.8%	u	x
O=C(O)/C(=C\C(=O)c1ccccc1)Nc1ccccc1	u	28.6%	u	16.0%	u	x
Cc1ccc(C(=O)CCS(=O)(=O)c2ccc(F)cc2)cc1	11.8%	4.7%	0.757µM*	10.3%	-3.9%	x
CCOC(=O)C1=C(COC(=O)/C=C/c2ccccc2F)NC(=O)NC1C (centres undefined)	-5.4%	1.6%	3.8%	10.0%	-3.5%	x
O=C(CSc1nc(=O)n(Cc2ccncc2)c2c1CCC2)Nc1ccccc1	x	x	3.3%	x	x	x
C=CCOC(=O)COc1ccc2c(C)c(CC)c(=O)oc2c1	-6.5%	-2.5%	12µM*	-1.3%	4.6%	29.5%
Cc1ccc2nc(-c3ccc(-c4ccccn4)s3)cn2c1	u	0.398µM*	0.19µM*	1.64µM*	0.447µM*	x
Cc1ccc(C)n1-c1cccc(S(=O)(=O)N2CCOCC2)c1	u	-6.2%	2.8%	25.9µM*	-10.8%	15.0%
Cc1nc(Nc2nc(CSc3nc4ccccc4[nH]3)cc(=O)[nH]2)nc2ccccc12	13µM*	0.3%	-16.3%	-13.5%	-2.1%	-51.9%
O=C(CSc1cccs1)Nc1cccc2ccccc12	u	u	13.5µM*	u	u	12.6µM*
Cc1ccc(C(=O)NCC(c2cccnc2)N2CCc3ccccc3C2)cc1C (centres undefined)	x	x	2.69µM*	x	x	x
CCN(Cc1ccncc1)Cc1nc(CC2CC2)no1	-4.1%	-8.7%	-1.9%	-2.3%	0.1%	x
O=C(Nc1ccccc1-c1nnc(SCc2ccccc2)o1)c1ccccc1	-3.4%	0.1%	3.6%	-4.6%	0.7%	-22.0%
CCN1CCN(c2ccc(N3CCN(C(=O)c4ccc(Br)o4)CC3)nn2)CC1	17.0%	-3.9%	-19.0%	4.9%	-2.1%	x
CCCC(=O)N1CCN(c2ccc(NC(=O)c3ccc([N+](=O)[O-])o3)cc2Cl)CC1	u	-2.9%	3.9%	-10.0%	-16.5%	-47.8%

Screening data from PubChem.
